Shown are actives, neighbours in structure and some others; about 4.3% of the full set was active somewhere.
DRD3 antagonist = antagonists of human D3 dopamine receptor | AID 652054 | hit rate 2.5% among 360,000 | max response, negative = inhibition, % | P35462 | D3R cells, DiscoveRx beta-arrestin luminescence, antagonist mode; stronger effect = lower value; in the data active = max response below about -50%; inconclusive = no clear call, values can overlap the other calls; note: % is set by controls: 0 for no effect and ±100 for the full control effect
Target sequence (P35462 whole entry, looked up): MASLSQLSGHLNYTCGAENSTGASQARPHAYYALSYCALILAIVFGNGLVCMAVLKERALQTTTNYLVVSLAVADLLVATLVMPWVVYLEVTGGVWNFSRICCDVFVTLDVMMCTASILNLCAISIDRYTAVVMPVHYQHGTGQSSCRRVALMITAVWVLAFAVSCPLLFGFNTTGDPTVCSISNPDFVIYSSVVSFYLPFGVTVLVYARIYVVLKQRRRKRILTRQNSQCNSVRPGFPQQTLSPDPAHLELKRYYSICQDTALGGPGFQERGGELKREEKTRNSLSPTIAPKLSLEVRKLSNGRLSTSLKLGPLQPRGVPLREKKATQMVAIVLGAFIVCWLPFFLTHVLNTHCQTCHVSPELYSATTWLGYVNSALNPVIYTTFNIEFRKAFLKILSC
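Cells expressing the human receptor were seeded at 1500 cells/well, incubated overnight at 37 degrees C in 5% CO2, then exposed to library compounds with dopamine controls for 90 minutes at 37 degrees C before luminescent detection.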
DRD3 agonist = agonists of human D3 dopamine receptor; D3R DiscoveRx beta-arrestin cells, luminescence, 90 min; max activation, %; hit rate 0.58% among 410,000; in the data active = max activation above about 30%; note: 0% is about no effect
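Cells at 1500/well, incubated overnight, then treated with pinned compounds (dopamine as control) for 90 min at 37 degrees C. DiscoveRx reagent added for 30 - 60 minutes at room temperature; luminescence read.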
GLP1R ag = agonists of human GLP-1 receptor; Potency, µM (doses to about 45.6 µM), for inactives: at the highest dose activation, hits mostly activators; P43220; HEK293 GLP-1R CRE-luciferase, luminescence, 4-6 h; cells express a hypersensitive GLP-1R form; hit rate 0.007% among 380,000; note: potency is the fitted concentration of half-maximal effect; % of control where 0% means no effect
GLP1R inv ag = inverse agonists of human GLP-1 receptor; P43220; HEK293 GLP-1R CRE-luciferase, luminescence, 24 h; GLP-1R form is constitutively active; Potency, µM (titrated, usually from 38.3 µM), without a hit: at the top dose activity change, negative = inhibition, actives largely listed as inhibitors; hit rate 1.6% among 410,000; note: potency is the fitted concentration of half-maximal effect; % is set by controls: 0 for no effect and ±100 for the full control effect; nearly all actives have a fitted effect of over 55% in size
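Inverse agonists were sought by their lowering of basal cAMP reporter luciferase output in HEK293 cells stably carrying constitutively active human GLP-1R, after 24 h compound treatment.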
* hit, by the source's call; ? = inconclusive; / = not tested or not shown. Unless noted, calls come from the whole dose curve; as a rule, active = well fitted curve in the direction sought with a large enough effect; inconclusive = small, poorly fitted or top-dose-only effect, or another doubt; inactive = no such curve, though single readings can be large; an effect the other way counts as inactive or inconclusive.

SMILES	DRD3 antagonist	DRD3 agonist	GLP1R ag	GLP1R inv ag
CCOc1ccccc1CNc1nc2nc(C)c(CC(=O)OC)c(=O)n2[nH]1	/	-6	/	3%
CCc1cccc(NC(=O)Cn2c(=O)n(-c3cccc(Cl)c3)c(=O)c3c2c2cc(C)ccc2n3C)c1	/	0	/	2%
Cc1ccc(C)c(NC(=S)NNC(=O)c2csc3c2CCC(C)C3)c1 (stereo not given)	-60*	-8	0%	0%
O=S(=O)(c1cccc(-c2n[nH]c(=S)n2C2CCCC2)c1)N1CCOCC1	-3	6	7%	7%
O=C(NC1CC1)c1ccc(S(=O)(=O)NC2CCCCCC2)cc1	16	17	14%	0%
COc1ccc(Cl)cc1NC(=O)CCNC(=O)Cn1ccc2ccccc2c1=O	-2	-2	0%	23%
Cc1ccc(/C=N\NC(=O)c2csnn2)cc1	-53*	-10	-42%	11%
Cc1ccc(S(=O)(=O)NCC(c2ccco2)N2CCc3ccccc32)cc1 (stereo not given)	-1	1	13%	?
CCC(=O)Nc1cccc(C(=O)N(Cc2ccccc2)Cc2ccccc2)c1	5	3	12%	?
O=C(CCn1c(=O)c2cccn2c2ccccc21)Nc1ccc(F)cc1	-65*	-20	17%	?
O=C(Nc1ccc(Nc2ccncc2)cc1)c1ccc([N+](=O)[O-])cc1	-2	-1	-1%	10µM*
COc1ccccc1CN1CCN(Cc2ccc3ccccc3c2)CC1	-90*	-2	4%	?
CN(C)S(=O)(=O)c1cc(NC(=O)CN2CCN(c3ccccc3)CC2)ccc1Cl	9	64*	-3%	?
O=C(NCCCn1ccnc1)c1ccc(N2CCCCCC2)c([N+](=O)[O-])c1	?	-17	15%	5µM*
COc1cc([N+](=O)[O-])cc(/C=N/NC(=O)c2cc(C)nc3ccccc23)c1O	-56*	-19	2%	?
Cc1ccc(C(=O)N2CCC3(CC2)Oc2ccc(Cl)cc2C(=O)C32CC(c3cccnc3)=NO2)s1 (stereo not given)	-21	-29	9%	-3%
COC(=O)c1ccc(/C=N/OCC(=O)NC2CCCC(C)C2C)cc1 (stereo not given)	24	-5	6%	?
Cc1cc2c(c(=O)n1Cc1cccnc1)C(c1cccs1)C(C#N)=C(N)O2 (stereo not given)	-51*	-7	0%	29%
CCc1ccc(N2CCN(CCNC(=O)Nc3ccccc3)CC2)cc1	-72*	-16	1%	?
Cc1cc(O)c2c(C)c(CC(=O)N3CCN(C(=O)C4COc5ccccc5O4)CC3)c(=O)oc2c1 (stereo not given)	4	-6	0%	6.3µM*
O=C(CSc1nc2c([nH]c3ccccc32)c(=O)n1-c1ccccc1)N1CCCCC1	/	-9	/	4%
COc1ccc(C(=O)NCC(c2ccco2)N2CCc3ccccc32)c(OC)c1 (stereo not given)	7	2	17%	8.9µM*
CN(C)CCNC(=O)c1cccc(-c2cc(NC=O)c3ncc(-c4cccc(C(F)(F)F)c4)n3c2)c1	-52*	-23	-12%	-16%
COc1ccc(NC(=O)c2cc([N+](=O)[O-])ccc2NC(=O)CNCc2ccccn2)c(OC)c1	-13	11	-2%	-14%
CC(C)[C@H]1C(=O)Nc2ccccc2N1C(=O)N[C@@H](Cc1ccccc1)C(=O)N[C@H](C(=O)O)c1ccccc1	-5	-8	1%	4%
SMILES	DRD3 antagonist	DRD3 agonist	GLP1R ag	GLP1R inv ag
CN1CCN(c2nc(-c3ccccn3)nc3ccccc23)CC1	-51*	4	-11%	-3%
CCCCCCCCC[n+]1cccc2c3ccccc3ccc21	-27	-9	-13%	10µM*
O=C(Nc1cccc(Br)c1)Oc1cccc2cccnc12	-83*	-24	-4%	-12%
CCN1CCN(c2cc(C(C)C)nc3c(-c4ccccc4)c(C)nn23)CC1	-26	-18	20%	4µM*
CC(C)C[C@H]1CNC(=O)C(=O)N1CC1CCN(CCC(C)(C)C)CC1	-20	-18	0%	10%
COc1ccc(-c2ccc(=O)n(CC(=O)NCCc3ccccc3)n2)cc1	/	6	/	-62%
O=C(NCCN1CCN(c2ccccc2F)CC1)C1c2ccccc2C(=O)N2CCc3ccccc3C12 (stereo not given)	-57*	-2	1%	-19%
Cc1cc(C)c2nc(NNC(=O)c3cc(-c4cccs4)nc4ccccc34)sc2c1	89	16	-1%	?
O=C(COC(=O)c1cc(-c2cccs2)nc2ccccc12)c1ccc(Br)cc1	/	-3	/	6%
Cc1ccc(C(=O)Nc2ccccc2Sc2ccccc2)cc1	?	-7	6%	9%
